Screening data: PubChem, Broad Institute
LGR2 inh = blocks bursicon-induced cAMP signaling via Drosophila LGR2. HEK293 LGR2, CRE-luciferase, bursicon-stimulated, 4 h. inhibition, % at 9.99 µM. 380,000 tested, 0.35% active;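 active means drop in luminescence signal, shown as inhibition above about 50% in the replicate tests, limit read from the data, passing the limit was not always enough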;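 further: agonist challenge used bursicon conditioned medium at about half maximal strength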
Ecoli rRNA inh = selective bacterial rRNA inhibition in E. coli. AID 720706. GFP signal change (wild-type ribosome), % (test concentration not listed). E. coli WT GFP vs humanized-ribosome RFP mutants, fluorescence, 24 h; hits give low values; DMSO median 0, no signal -100. 350,000 tested, 1.6% active;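 active means significant combined selectivity score with lowered wild-type GFP, culture density cut under 30%, mutant RFP and density less affected; inactive means any of these conditions unmet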
PGC1a acetyl inh = modulators of PGC1a acetylation; U2OS PGC1a acetylation, AlphaScreen anti-acetyl-lysine; with virally co-expressed GCN5 acetyltransferase; inhibition, % at 15.6 µM; 350,000 tested, 0.17% active; AID 651687;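 active means every replicate shows inhibition of at least 40%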;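 further: 0% = neutral control wells and 100% = positive control wells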
EWS-Fli inh = EWS/Fli transcriptional activity inhibition. inhibition, % at 12.6 µM. 350,000 tested, 0.67% active. A673 NR0B1-luciferase reporter, viability-normalised;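 active means mean inhibition of at least 50% after viability correction, with every replicate also passing that limit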;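 further: firefly luciferase signal divided by Alamar Blue viability fluorescence both relative to DMSO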
SIRT5 block = sirtuin-5 (human) deacylase inhibition; 330,000 tested, 1.1% active; Purified SirT5, succinyl-peptide AMC, trypsin-coupled fluorescence; inhibition, % at 15 µM; in the data active means inhibition above about 15%
Target sequence (Q9NXA8 whole entry, looked up): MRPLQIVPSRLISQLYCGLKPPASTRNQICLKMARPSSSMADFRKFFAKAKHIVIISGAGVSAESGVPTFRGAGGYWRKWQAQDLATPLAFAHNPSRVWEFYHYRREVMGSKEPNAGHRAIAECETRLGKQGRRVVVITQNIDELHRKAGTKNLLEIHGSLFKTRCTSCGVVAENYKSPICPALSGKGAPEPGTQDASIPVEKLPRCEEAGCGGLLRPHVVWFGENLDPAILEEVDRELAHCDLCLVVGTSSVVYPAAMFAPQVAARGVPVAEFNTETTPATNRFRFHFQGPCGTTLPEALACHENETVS
PAX8 inh HTS = inhibitors of PAX8 transcriptional activity in RMG-I cells; RMG-I TPO-luciferase reporter, SteadyGlo, 24 h; inhibition, % at 12.6 µM; 360,000 tested, 1.2% active;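 active means mean replicate inhibition at least 60% with every replicate also reaching 60%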;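 further: luciferase light reporting Pax8 driven TPO promoter activity; plate controls were median of neutral control wells for no effect and mitoxantrone controls for full effect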
Numbers without * were called inactive; u = inconclusive; x = no result shown. A selection: hits, their analogues and other compounds. The true share with any hit is near 3.4%.

SMILES | LGR2 inh | Ecoli rRNA inh | PGC1a acetyl inh | EWS-Fli inh | SIRT5 block | PAX8 inh HTS
COc1ccc2c3c(n(C)c2c1)[C@H](CO)N(CC1CC1)CC31CCN(C(=O)Nc2ccc(F)cc2F)CC1 | 8.7 | 0.3 | -4.3 | 13.7 | x | x
O=C1/C(=C/c2cccs2)CCC/C1=C\c1cccs1 | -134.4 | -15.0 | x | x | 0.2 | -192.3
CCN1CCN(Cc2ccc(NC(=O)c3cc(NC(=O)c4cncc(-c5cccs5)c4)cc(OC)c3)cc2C(F)(F)F)CC1 | 30.2 | x | 3.0 | 64.4* | -0.5 | 51.3
COc1ccccc1NC(=O)N[C@@H]1C=C[C@H](CC(=O)N[C@@H](C)c2ccccc2)O[C@@H]1CO | 1.8 | -1.0 | x | x | -2.9 | x
COC(=O)c1cccc(NC(=O)c2ccc(OC)c(Cl)c2)c1 | -84.0 | -30.5* | -18.6 | 0.1 | -0.7 | -54.7
O=C(CCN1CCCCC1)N[C@H]1CC[C@H](CC(=O)N2CCC(Cc3ccccc3)CC2)O[C@@H]1CO | 0.5 | 0.6 | 8.9 | 1.9 | 38.5* | -12.8
O=C(C[n+]1cc(-c2ccccc2)n2c1CCC2)c1cccs1 | 30.5 | 14.4 | x | -3.3 | -7.3 | 23.0
Cc1ccc(S(=O)(=O)N(C)C[C@H]2OCCCC[C@@H](C)Oc3ccc(NC(=O)Nc4ccccc4)cc3C(=O)N([C@@H](C)CO)C[C@H]2C)cc1 | 23.8 | 5.3 | -2.4 | 12.6 | -4.1 | x
C[C@H]1CN([C@@H](C)CO)S(=O)(=O)c2ccc(C#CC(C)(C)O)cc2O[C@@H]1CN(C)Cc1ccc(F)cc1 | 22.3 | -21.9 | -1.8 | -5.5 | 15.7* | 34.1
CC(=O)OC1CC(c2cc(C(C)(C)C)c(O)c(C(C)(C)C)c2)=NO1 (stereo not given) | -22.3 | -21.0* | 0.8 | 6.4 | 9.1 | 9.4
O=C1CN(C(=O)c2ccc(Cl)c(S(=O)(=O)N3CCc4ccccc43)c2)c2ccccc2N1 | 9.0 | -34.6* | 2.9 | -19.4 | 3.7 | 25.7
Oc1ccc(Nc2nc(N3CCCC3)c3ccccc3n2)cc1 | 76.4* | -24.9 | 24.6 | x | -1.9 | x
O=C(O)CSc1cc(NS(=O)(=O)c2cccc([N+](=O)[O-])c2)c2ccccc2c1O | u | -34.5* | 37.6 | -5.8 | 6.1 | 28.9
COCC(=O)N1CCC2(CC1)CN(C(=O)NC1CCCC1)[C@@H](CO)c1c2c2ccc(OC)cc2n1C | -4.0 | 3.8 | 11.3 | 11.9 | 3.0 | 67.9*
CCCN(C)C[C@@H]1Oc2cc(C#CCC3CCCC3)ccc2S(=O)(=O)N([C@H](C)CO)C[C@@H]1C | 8.6 | 0.1 | -22.8 | 25.0 | 13.5 | u
CCOC(=O)c1sc2ncc([N+](=O)[O-])cc2c1N | -22.9 | -36.2* | x | -10.5 | -4.9 | 2.5
CN(C)S(=O)(=O)c1ccc(C(=O)Nc2nnc(SCC(=O)N3CCOCC3)s2)cc1 | -12.9 | 0.9 | x | -12.6 | -1.4 | -28.7
O=C(Nc1ccccc1)N1C[C@@H]2[C@H](c3ccccc31)[C@@H](CO)N2C(=O)c1cccnc1 | 6.5 | 2.9 | 6.8 | -16.2 | 0.9 | -65.0
COc1ccc(N=C2S/C(=C\c3ccc(N4CCOCC4)o3)C(=O)N2CCc2c[nH]c3ccccc23)cc1 | x | x | 62.1* | x | x | x
CCOc1ccc(N=Nc2cc(C(C)C)ccc2O)cc1 | -0.3 | x | 6.8 | x | x | 10.5
O=C(/C=C/c1ccc(Cl)c([N+](=O)[O-])c1)Nc1cccc(NC(=O)c2ccco2)c1 | 56.7* | -12.4 | 3.2 | -8.8 | 2.5 | -1.0
COc1cccc(NC(=O)N2CC3(C2)[C@@H](c2ccccc2)[C@@H](CO)N3C(=O)C2CCC2)c1 | -4.2 | -1.1 | 8.8 | -2.8 | -3.6 | 5.7
CC(=O)Nc1cccc2c1O[C@H](CN(C)C(=O)OC(C)(C)C)[C@@H](C)CN(C)C2=O | x | 1.6 | x | x | x | x
CCOc1ccc(C(C)=O)cc1CSc1nnnn1-c1ccc(O)cc1 | -12.8 | -14.9 | 0.3 | 12.2 | -0.5 | 6.2
Cc1cc(C(F)(F)F)n(-c2nc(C(=O)NNS(=O)(=O)c3ccccc3[N+](=O)[O-])cs2)n1 | 2.5 | -11.1 | 110.1* | 4.4 | -4.2 | -3.2
SMILES | LGR2 inh | Ecoli rRNA inh | PGC1a acetyl inh | EWS-Fli inh | SIRT5 block | PAX8 inh HTS
CCc1ccc(OCC(=O)NC(NC(=S)Nc2ccccc2C)C(Cl)(Cl)Cl)cc1 (stereo not given) | 22.4 | -17.4 | -20.0 | 22.1 | x | 116.0*
O=C(N/N=C/c1cc(Br)c(O)c(Br)c1O)c1ccc2c(c1)OCCO2 | -29.6 | -19.2* | 2.8 | -50.8 | 4.4 | -12.3
Cc1c(C)n(C(=O)CN2CCC(C(N)=O)CC2)c2ccccc12 | -5.6 | x | -6.5 | x | x | x
CCCN(C)C[C@@H]1Oc2cc(-c3ccncc3)ccc2S(=O)(=O)N([C@@H](C)CO)C[C@@H]1C | -5.0 | 1.7 | -6.9 | 1.8 | 11.7 | x
COCC(=O)N1CC2(C1)[C@@H](c1ccc(-c3ccccc3)cc1)[C@H](CO)N2C(C)=O | 4.6 | -0.9 | 12.8 | 1.7 | -1.9 | x
C[C@@H]1CCCCO[C@H](CN(C)S(=O)(=O)c2ccccc2)[C@H](C)CN([C@H](C)CO)C(=O)c2cc(NS(=O)(=O)c3ccc(Cl)cc3)ccc2O1 | -1.0 | -2.5 | -17.8 | -1.3 | 6.2 | 46.1
OC[C@H]1CC[C@@H]2O[C@H](CCc3ccc(C#CCc4ccccc4)cc3)[C@@H](n3cc(-c4ccccc4)nn3)C[C@@H]2O1 | x | x | 14.4 | 13.3 | x | 70.7*
O=C(c1ccc(F)cc1)N1CCOCC1 | -7.0 | 21.1 | x | -10.6 | 21.7* | -3.5
C=CCN1C(=O)C(C)(C)N(C(C)=O)c2ccccc21 | -2.6 | 1.2 | x | -8.9 | -3.6 | -10.0
CCCN1C[C@@H](C)[C@@H](OC)CN(C)C(=O)c2cc(NC(=O)C3CC3)ccc2OC[C@@H]1C | 8.9 | -0.3 | 2.3 | 4.1 | -6.7 | 5.2
Cc1cccc(NC(=S)N2CCN(c3ccccn3)CC2)c1 | -5.1 | 10.6 | -7.7 | 1.2 | -2.3 | 8.1
Cc1nccc(-c2ccc(-n3cnc4ccccc43)cc2)n1 | x | x | 20.5 | x | x | x
C[C@@H]1CN([C@H](C)CO)C(=O)c2cc(NS(=O)(=O)c3ccc(F)cc3)ccc2O[C@@H](C)CCCCO[C@H]1CN(C)Cc1ccc2c(c1)OCO2 | -1.1 | 5.9 | -6.4 | 4.3 | 0.4 | 0.0
COc1ccccc1CNC(=O)C[C@H]1C[C@@H]2c3cc(N(C)C)ccc3O[C@@H]2[C@H](CO)O1 | 9.1 | 3.2 | -1.5 | 9.5 | -1.5 | 6.2
COc1ccccc1-c1ccc2c(c1)O[C@H](CN(C)Cc1ccc3c(c1)OCO3)[C@@H](C)CN([C@H](C)CO)S2(=O)=O | 10.7 | -3.1 | -43.4 | 12.4 | 12.9 | 45.9
COCCNC(=O)/C(C#N)=C/C=C/c1ccccc1[N+](=O)[O-] | 0.2 | 10.4 | -104.1 | 23.1 | 2.4 | 80.1*
Cc1ccc(NC(=O)CN(C)CC(=O)Nc2ccc(N3CCOCC3)cc2)cc1F | -5.1 | -21.4* | x | 0.9 | -6.1 | 9.4
Cc1ccc(-n2c(SCC(=O)OC(C)C)nnc2-c2cnccn2)cc1 | x | x | -1.2 | x | x | 12.5
CCC(=O)N(C)C[C@H]1Oc2cc(C#CCN(C)C)ccc2S(=O)(=O)N([C@@H](C)CO)C[C@H]1C | -5.1 | 7.7 | 9.0 | -1.1 | 2.0 | x
COc1ccc2c3c(n(C)c2c1)[C@H](CO)NCC31CCN(S(=O)(=O)c2ccc(C)cc2)CC1 | 2.1 | -36.9 | -9.4 | -8.7 | x | x
